This is part of a sample that, as a whole, favours compounds with a hit. Of some 79,000 tested, about 15% had one in any assay. Rule as the data show it: active = growth inhibition above about 70%; inactive = the rest.
Tests used:
[1] = NCI Yeast Anticancer Drug Screen. Data for the rad50 strain (AID 155);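 also: 0% = growth of vehicle-only cultures of the same strain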; conditions: S. cerevisiae rad50 strain growth inhibition; at 50.0 µM; active compounds read high
In short: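 Growth of the mutant yeast was measured after compound exposure and referenced to vehicle-treated cultures.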

[2] = NCI Yeast Anticancer Drug Screen. Data for the mec2-1 strain (AID 157); conditions: S. cerevisiae mec2-1 strain, at 50.0 µM, active compounds read high
In short: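 Test agents were screened against the mec2-1 yeast strain, with defined DNA repair or cell cycle alteration. Growth was scored as inhibition against vehicle-only controls.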

[3] = NCI Yeast Anticancer Drug Screen. Data for the sgs1 mgt1 strain (AID 161);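 also: 0% = growth of cultures given vehicle only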; conditions: S. cerevisiae sgs1 mgt1 strain, at 50.0 µM, active compounds read high
In short: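 Genetically altered yeast, compound exposure, growth inhibition relative to vehicle.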

[4] = NCI Yeast Anticancer Drug Screen. Data for the cln2 rad14 strain (AID 165);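 also: 0% = growth equal to vehicle treated cultures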; conditions: S. cerevisiae cln2 rad14 strain, at 50.0 µM, active compounds read high
In short: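 Growth of compound-exposed yeast (cln2 rad14 genotype) measured and expressed as inhibition relative to vehicle.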

[5] = NCI Yeast Anticancer Drug Screen. Data for the bub3 strain (AID 167); conditions: S. cerevisiae bub3 mutant strain, at 50.0 µM, active compounds read high
In short: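 Whole-cell yeast assay. The mutant strain was incubated with compounds, and growth inhibition was determined by comparison with vehicle-treated cells.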

[6] = NCI Yeast Anticancer Drug Screen. Data for the mlh1 rad18 strain (AID 175); conditions: S. cerevisiae mlh1 rad18 strain growth inhibition; at 50.0 µM; active compounds read high
In short: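 In this whole-cell yeast screen, a strain with altered DNA damage repair is challenged with compound, and its growth is measured against matched vehicle-treated controls.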

Measured: growth inhibition

Oc1ccc(-c2c3ccccc3c(-c3ccc(OCCBr)cc3)c3ccccc23)cc1
inactive: [1] -24.2% | [2] -9.75% | [3] -9.9% | [4] 4.65% | [5] -11.3% | [6] 7.4%

CC(=O)OCC1OC(n2c(-c3ccccc3)c(N=Nc3ccccc3)c(C)c(C#N)c2=S)C(OC(C)=O)C(OC(C)=O)C1OC(C)=O (stereo unspecified)
inactive: [1] -14% | [2] -17.4% | [3] -20.2% | [4] 11.5% | [5] 2.55% | [6] 9.75%

C/C(Cc1ccccc1)=N\NS(=O)(=O)c1ccc(C)cc1
inactive: [1] 44.4% | [2] -2.15% | [3] 35.9% | [4] 8.85% | [5] 1.1% | [6] 34.6%

Cc1c2ccccc2nc(CS(=O)c2ccccc2)[n+]1[O-] (stereo unspecified)
inactive: [1] -8.8% | [2] 21.9% | [3] 20.1% | [4] -36.4% | [5] 16.8% | [6] 20.2%

CC1(O)CC(C(F)(F)F)(C(F)(F)F)OC1=O (stereo unspecified)
inactive: [1] -20.9% | [2] -42.7% | [3] -7.75% | [4] -28.9% | [5] -2.25% | [6] -13.9%

O=C(O)Cc1cccc2nnnn12
inactive: [1] 14.2% | [2] -17.8% | [3] -7.5% | [4] 15.1% | [5] -4.75% | [6] 23.9%

CCCn1cnc2c(NN=O)ncnc21
inactive: [1] -42% | [2] -13.2% | [3] -51.6% | [4] -23.2% | [5] -9.35% | [6] -45.5%

C[N+](C)(C)CCc1ccc2ccccc2c1
inactive: [1] 12.2% | [2] 11.8% | [3] 9.35% | [4] 0.1% | [5] 5.7% | [6] 12.8%

CC(C)CC(C)OB(OC(C)CC(C)C)OC(C)CC(C)C (stereo unspecified)
inactive: [1] -11.2% | [2] -24.1% | [3] -4.3% | [4] -16.9% | [5] 0.7% | [6] -14.6%

CC1CCCCC1NC(=O)c1ccccc1 (stereo unspecified)
inactive: [1] -12% | [2] -10.6% | [3] -5.2% | [4] -34.8% | [5] -13.7% | [6] -3.1%

CCO/C=N\c1c(C#N)c(CC#N)nn1C
inactive: [1] -3.55% | [2] -12% | [3] -8.65% | [4] -27.9% | [5] -1.75% | [6] -13.4%

CC(c1ccccc1)C1(C)NC(=O)NC1=O (stereo unspecified)
inactive: [1] -12.4% | [2] -24.7% | [3] -2.1% | [4] -4.1% | [5] 6.55% | [6] -10.1%

COC(=O)C[C@](O)(CCCC(C)(C)O)C(=O)O[C@@H]1C(OC)=C[C@]23CCCN2CCc2cc4c(cc2[C@H]13)OCO4
inactive: [1] 51.2% | [2] 35.4% | [3] 43.2% | [4] 41% | [5] 43.3% | [6] 42.5%

O=c1c(Br)c(-c2ccccc2)[nH]c2ccccc12
inactive: [1] 2.95% | [2] -12.8% | [3] -32.5% | [4] 0.9% | [5] -5.7% | [6] 7.7%

COc1ccc(/C=N/N2CCN(/N=C/c3ccc(OC)c(O)c3)CC2)cc1O
inactive: [1] 22.1% | [2] 4.5% | [3] 15.1% | [4] 28.6% | [5] 1.05% | [6] 9.85%

O=C1Sc2ccccc2C(=O)N2CCCC12 (stereo unspecified)
inactive: [1] -20.8% | [2] -8.25% | [3] -11.5% | [4] 3.2% | [5] 8.2% | [6] -10.2%

Cc1ccc(S(=O)(=O)OC2CCC(C(C)(C)C)C(Cl)C2)cc1 (stereo unspecified)
inactive: [1] -8% | [2] 8.3% | [3] 3.2% | [4] 9.55% | [5] 3.35% | [6] -6.75%

CCOC(=O)C1CSC(c2ccccc2)=N1 (stereo unspecified)
inactive: [1] 8.75% | [2] -4.4% | [3] -2.35% | [4] -4.25% | [5] -8.35% | [6] 27.1%

CC(C)(C)OC(=O)NC1CCCCC1NC(=O)C(=O)NC1CCCCC1NC(=O)OC(C)(C)C (stereo unspecified)
inactive: [1] -17.1% | [2] -18.7% | [3] -14.8% | [4] 4.2% | [5] -10.8% | [6] -30.3%

Cc1cc(C(N)=O)no1
inactive: [1] 1.5% | [2] -2.55% | [3] -5.7% | [4] -10% | [5] 3.9% | [6] -1.05%

CN(C)CCNC(=O)c1nc([N+](=O)[O-])cn1C
inactive: [1] 31.9% | [2] 3.55% | [3] -2.25% | [4] 7.35% | [5] 20.4% | [6] -69.2%

CCOC(=O)/C=C(\CC(=O)OCC)Nc1ccc(OC)cc1
inactive: [1] 6.8% | [2] -21.1% | [3] 4.1% | [4] -13.2% | [5] -2.3% | [6] -15.9%

COc1ccccc1Nc1nc(N)nc(N)c1N=O
inactive: [1] 11.4% | [2] -36.1% | [3] -16.2% | [4] -27.7% | [5] -34.6% | [6] -56.1%

CN1C=CC(=Cc2ccccc2)C=C1
inactive: [1] 3.3% | [2] 5.85% | [3] -6.45% | [4] -25% | [5] -10.8% | [6] 1.4%

N#CCCC(=O)c1ccc[nH]1
inactive: [1] 6.6% | [2] 10.8% | [3] 2.2% | [4] 5.8% | [5] 1.3% | [6] 8.4%

CCOC(=O)C1=C(N)n2c(s/c(=C/c3ccc(N(C)C)cc3)c2=O)=C(C(=O)OCC)C1c1ccc(N(C)C)cc1 (stereo unspecified)
inactive: [1] -7.3% | [2] -19.1% | [3] -9.1% | [4] -7.2% | [5] 3.4% | [6] -7.3%

COC(=O)C(CC12CC3CC(CC(C3)C1)C2)NC(=O)C(N)CC(=O)O (stereo unspecified)
inactive: [1] -42.9% | [2] -30.4% | [3] -23.8% | [4] 15.9% | [5] 14.7% | [6] -24.4%

O=C(Nc1ccc(Cl)cc1Cl)C(=O)C(C(=O)c1ccc2ccccc2c1)C1OC(=O)c2ccccc21 (stereo unspecified)
inactive: [1] 13.4% | [2] 21.6% | [3] 2.7% | [4] 15.9% | [5] -12.6% | [6] -6.45%

COC(=O)C1(C)CCCC2(C)C1CCC1(O)C2CC2OC2(C(C)C)C1O (stereo unspecified)
inactive: [1] -2.65% | [2] -21.4% | [3] -0.9% | [4] -31.4% | [5] -13.2% | [6] 3.45%

CCC(C)CCC(=O)OCC(=O)c1ccc(-c2ccccc2)cc1 (stereo unspecified)
inactive: [1] 13.7% | [2] -18.9% | [3] 14.8% | [4] -13.5% | [5] 7% | [6] 5.75%

Nc1nc(N)c2nc(-c3ccc([N+](=O)[O-])cc3)c(=O)[nH]c2n1
inactive: [1] -9.75% | [2] -8.5% | [3] -2.05% | [4] -11.3% | [5] 29.2% | [6] 14.7%

O=C(OC1COC(n2c(=O)oc3cc([N+](=O)[O-])c([N+](=O)[O-])cc32)C(OC(=O)c2ccccc2)C1OC(=O)c1ccccc1)c1ccccc1 (stereo unspecified)
inactive: [1] -5.15% | [2] 8.6% | [3] 14.4% | [4] -9.15% | [5] -8.55% | [6] 3.35%

COC(=O)c1cc(C(=O)OC)c(CC(=O)C(=O)Nc2c(C(C)C)cccc2C(C)C)nc1CC(=O)C(=O)Nc1c(C(C)C)cccc1C(C)C
inactive: [1] -18.8% | [2] -22.9% | [3] -11.7% | [4] 1.75% | [5] -13.1% | [6] -6.85%

CN(Cc1nc2c(N)nc(N)nc2nc1N)c1ccc(C(=O)NC(CCC(=O)O)C(=O)O)cc1 (stereo unspecified)
inactive: [1] 7.65% | [2] 42.2% | [3] 22.3% | [4] -7.4% | [5] -1.95% | [6] -26.1%

Nc1cc(Cl)c(N)c(Cl)c1
inactive: [1] 1.8% | [2] -21.6% | [3] -9.65% | [4] 14.1% | [5] -19.4% | [6] -0.9%

CCCCN(C)C(=O)C1=C(C)NC(C)=C(C(=O)N(C)CCCC)C1
inactive: [1] -1.45% | [2] -26.4% | [3] -12.2% | [4] -20.3% | [5] -16.2% | [6] -58%

c1ccc2c3c(cc(CCc4cc5c(c6ccccc46)CCCC5)c2c1)CCCC3
inactive: [1] -9.8% | [2] -18.3% | [3] -5.65% | [4] -16% | [5] -8.9% | [6] -4.2%

CC1=C(C(=O)NC(C)(C)C)CC(C(=O)NC(C)(C)C)C(C)N1 (stereo unspecified)
inactive: [1] -21.4% | [2] -25.8% | [3] -17.6% | [4] 2.45% | [5] -3.2% | [6] -18.2%

Nc1nc(-c2ccccc2)cc2ccccc12
inactive: [1] 0.55% | [2] -12.7% | [3] 1.65% | [4] -18.7% | [5] -13.2% | [6] 18.1%

Cc1ccc(C(c2ccc(C)c(C)c2)C(O)C(O)C(O)CO)cc1C (stereo unspecified)
inactive: [1] 20% | [2] -2.25% | [3] 0.65% | [4] 12.9% | [5] 6.7% | [6] 8.85%

CCCCCCCCCCCCN(CC(O)C(O)C(OC1OC(CO)C(O)C(O)C1O)C(O)CO)C(=O)CCCCCCCCCCC (stereo unspecified)
inactive: [1] -2.7% | [2] -19.2% | [3] 17.7% | [4] 0.4% | [5] 4.3% | [6] -50.5%
